# Reference: PubChem BioAssay (NCATS)
# Inconclusive results are not listed. A call without a number means that no potency is given here. Unmarked numbers belong to inactive results. The source made the active and inactive calls. Calls follow the shape of the dose curve; as a rule, active = well fitted curve in the direction sought with a large enough effect; inconclusive = small, poorly fitted or top-dose-only effect, or another doubt; inactive = no such curve, though single readings can be large; an effect the other way counts as inactive or inconclusive. *1 amine or outer side, *2 acyl side, *3 side chain or, on linkers, in order; H or OH if unused. Where a SMILES comes first, the peptide text is derived from it. Bridges are numbered along the chain shown (N, C = ends). X6 = O=C(CCC[*:2])[*:1]
# Key:
# [1] = Primary qHTS for inhibitors of nuclear receptor binding SET domain protein 2 (NSD2) in an isogenic RCH-ACV NSD2 p.E1099K mutant (9B) (AID 1645876)
# [2] = Primary qHTS for inhibitors of nuclear receptor binding SET domain protein 2 (NSD2) in an RCH-ACV wild type WT cells (2C) (AID 1645877)
# Also: nearly all actives have a fitted effect of over 70% in size.
smiles,measurement,setting,value
COC(=O)C1=COC(O[C@@H]2O[C@H](CO)[C@@H](O)[C@H](O)[C@H]2O)/C(=C\COC(=O)c2ccc(OC3OC(CO)C(O)C(O)C3O)c(OC)c2)C1CC(=O)OCCc1ccc(O)cc1 (stereo partly specified),outcome,[1],inactive [at 9.23 µM]
same,outcome,[2],inactive [at 9.23 µM]
COC(=O)C1=CO[C@@H](O[C@@H]2O[C@H](CO[C@@H]3O[C@H](COC(=O)/C=C/c4ccc(O)cc4)[C@@H](O)[C@H](O)[C@H]3O)[C@@H](O)[C@H](O)[C@H]2O)[C@@H]2C(CO)=CC[C@H]12,Potency,[1],inactive
same,Potency,[2],inactive
CC[C@H](C)[C@@H]1NC(=O)[C@H](Cc2ccc(OC)cc2)NC(=O)CCCSC[C@@H](C(=O)N2CCC[C@H]2C(=O)N[C@@H](CC(C)C)C(=O)NCC(N)=O)NC(=O)[C@H](CC(N)=O)NC(=O)[C@H](CCC(N)=O)NC1=O (Y(Me)IQNCPLG-NH2; linker N-5 via X6),Potency,[1],inactive
same,Potency,[2],inactive
COc1cc(CCc2ccccc2)c(C(=O)O)c2c1CC(C(C)(C)O)O2 (stereo unspecified),Potency,[1],inactive
same,Potency,[2],inactive
O=C(O[C@H]1[C@@H]2C[C@@H]3OC[C@@](O)([C@H]2[C@H](O[C@@H]2O[C@H](CO)[C@@H](O)[C@H](O)[C@H]2O)O3)[C@@H]1O)c1ccccc1,Potency,[1],inactive
same,Potency,[2],inactive
COc1ccc([C@H]2Cc3cccc(O)c3C(=O)O2)cc1,Potency,[1],inactive
same,Potency,[2],inactive
O=C1NCc2nc3ccccc3c(=O)n2C1Cc1c[nH]c2ccccc12 (stereo unspecified),Potency,[1],inactive
same,Potency,[2],inactive
CC1(C)CCCC2(C)C1C(O)C=C(CO)C2(O)C(=O)O (stereo unspecified),Potency,[1],inactive
same,Potency,[2],inactive
CC1(C)CC2C3=CCC4C5(C)CCC(OC6OC(C(=O)O)C(O)C(O)C6OC6OC(CO)C(O)C(O)C6OC6OC(CO)C(O)C(O)C6O)C(C)(CO)C5CCC4(C)C3(C)CCC2(C)C(OC2OCC(O)C(OC3OC(CO)C(O)C(O)C3O)C2O)C1O (stereo unspecified),"activity change, negative = viability loss",[1],-1.65% [at 9.23 µM]
same,"activity change, negative = cell killing",[2],-4.93% [at 9.23 µM]
O=C(NN1CCCCC1)c1nn(-c2ccc(Cl)cc2Cl)c(-c2ccc(C#Cc3ccc(C(F)(F)F)cc3)s2)c1CNS(=O)(=O)N1CCCC1,Potency,[1],inactive
same,Potency,[2],inactive
CC(C)NC[C@H](O)COc1ccc(CCOCC2CC2)cc1,Potency,[1],inactive
same,Potency,[2],inactive
COc1cc(C[C@H]2COC(=O)[C@@H]2Cc2ccc(O)c(OC)c2)ccc1O,Potency,[1],inactive
same,Potency,[2],inactive
COc1cc(CC(COC2OC(CO)C(O)C(O)C2O)c2cc(/C=C/CO)cc(OC)c2O)ccc1O (stereo unspecified),Potency,[1],inactive
same,Potency,[2],inactive
CC[C@H](C)/C=C(C)/C=C/C(=O)Cc1cc(O)c(C)c(O)c1C=O,Potency,[1],inactive
same,Potency,[2],inactive
C=C1CC23CC1(O)CCC2C1=CC2OC(=O)C(C)(C2O)C1C3C(=O)O (stereo unspecified),Potency,[1],inactive
same,Potency,[2],inactive
CC1C/C=C/C=C\CCCCC(O)C/C=C/C(=O)O1 (stereo unspecified),Potency,[1],inactive
same,Potency,[2],inactive
CC1CCC23COC(=O)C2=CC(O)CC3C1(C)CCC1=CC(=O)OC1O (stereo unspecified),Potency,[1],inactive
same,Potency,[2],inactive
C[C@@H]1CC[C@]2(C(=O)O)CC[C@]3(C(=O)O)C(=CCC4[C@@]5(C)CC[C@H](O[C@@H]6O[C@@H](C)[C@H](O[C@@H]7O[C@H](CO)[C@@H](O)[C@H](O)[C@H]7O)[C@@H](O)[C@H]6O)C(C)(C)C5CC[C@]43C)C2[C@H]1C (stereo partly specified),Potency,[1],inactive
same,Potency,[2],inactive
CC(C)[C@@H](C)/C=C/[C@@H](C)[C@H]1CC[C@H]2C3=CC=C4C[C@@H](O)CC[C@]4(C)[C@H]3CC[C@]12C,Potency,[1],inactive
same,Potency,[2],inactive
CC(=O)OC[C@@]12[C@@H](OC(C)=O)C[C@@H](C)[C@](C)([C@@H]3C[C@H]4C=CO[C@H]4O3)[C@H]1CCC[C@]21CO1,Potency,[1],inactive
same,Potency,[2],inactive
CC1=C(C)C(=O)OC(C(C)C2C(O)CC3C4C5OC5C5(O)CC(OC6OC(CO)C(O)C(O)C6O)CC(O)C5(C)C4CCC32C)C1 (stereo unspecified),Potency,[1],inactive
same,Potency,[2],inactive
CC(=O)O[C@@H]1[C@H](O[C@@H]2OC[C@](O)(CO)[C@H]2O)[C@@H](O[C@@H]2O[C@@H](C)[C@H](O)[C@@H](O)[C@H]2O)[C@H](OC(=O)[C@]23CCC(C)(C)C[C@H]2C2=CCC4[C@@]5(C)C[C@H](O)[C@H](O[C@@H]6O[C@H](C(=O)O)[C@@H](O)[C@H](O)[C@H]6O)[C@@](C)(C(=O)O)C5CC[C@@]4(C)[C@]2(C)CC3)O[C@@H]1C (stereo partly specified),"activity change, negative = viability loss",[1],-7.7% [at 9.23 µM]
same,"activity change, negative = cell killing",[2],-8.29% [at 9.23 µM]
CC12CCC3c4ccc(O)cc4CCC3C1CCC2OC1OC(C(=O)O)C(O)C(O)C1O (stereo unspecified),Potency,[1],inactive
same,Potency,[2],inactive
